Data: the supplement of paper PMC12669032

What was measured:
Experiment in all cases: growth AUC relative to DMSO control (median of replicates) (fraction); higher = more growth (less inhibition), active = hit call of the paper
Conditions in all cases: 20 µM; 24 h;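 active = AUC reduced over 20% with Padj below 0.05 in at least 2 of 3 replicates; inactive = otherwise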
[1] = tested on: Coprococcus comes
Procedure, shortened: (§1)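 Starting at OD600 0.05, gut bacterial monocultures in mGAM were grown anaerobically at 37 °C with 20 µM compound (1% DMSO) under pierced gas-permeable seals. OD600 was read every hour for 24 h, and the lowest OD of each curve was set to 0. Area under the growth curve was normalised to the plate median of solvent-only wells, or to row and column medians on the industrial chemical plate, and the median of three biological replicates grown on separate days is given.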

[2] = tested on: Escherichia coli ED1a
Procedure, shortened: as §1

[3] = tested on: Escherichia coli IAI1
Procedure, shortened: as §1

[4] = tested on: Eubacterium rectale
Procedure, shortened: as §1

[5] = tested on: Fusobacterium nucleatum subsp. animalis
Procedure, shortened: as §1

[6] = tested on: Lactobacillus gasseri
Procedure, shortened: as §1

[7] = tested on: Lactobacillus paracasei
Procedure, shortened: as §1

[8] = tested on: Odoribacter splanchnicus
Procedure, shortened: as §1

[9] = tested on: Parabacteroides distasonis
Procedure, shortened: as §1

[10] = tested on: Parabacteroides merdae
Procedure, shortened: as §1

Measured: growth AUC

Cc1cc(C2CC2)nc(Nc2ccc(O)cc2)n1
inactive: [1] 0.998 | [2] 0.989 | [3] 1.01 | [4] 0.903 | [5] 0.955 | [6] 1.19 | [7] 1.01 | [8] 0.965 | [9] 1.03 | [10] 0.982

Nc1cc(Cl)nc(C(=O)O)c1Cl
inactive: [1] 1.03 | [2] 1.04 | [3] 1.02 | [4] 1.01 | [5] 1.03 | [6] 0.961 | [7] 1.24 | [8] 1.05 | [9] 1.03 | [10] 1.02

CCSC(=O)N(CC)CC
inactive: [1] 1.04 | [2] 1 | [3] 0.994 | [4] 1 | [5] 1.02 | [6] 0.988 | [7] 0.983 | [8] 0.915 | [9] 1.01 | [10] 0.981

CCS(=O)(=O)c1nnc(N(C)C(=O)NC)s1
inactive: [1] 0.938 | [2] 0.984 | [3] 0.99 | [4] 0.976 | [5] 1.01 | [6] 1.04 | [7] 0.851 | [8] 0.992 | [9] 1.06 | [10] 1.01

CC[N+](CC)(CC(=O)Nc1c(C)cccc1C)Cc1ccccc1.O=C([O-])c1ccccc1
inactive: [1] 1.04 | [2] 1.01 | [3] 1.04 | [4] 1.14 | [5] 1.02 | [6] 0.967 | [7] 1.05 | [8] 0.995 | [9] 1.06 | [10] 1.05

C#CC(C)N(C)C(=O)Nc1ccc(Cl)cc1 (stereo not given)
inactive: [1] 1.05 | [2] 1.04 | [3] 0.988 | [4] 1 | [5] 1.03 | [6] 1.07 | [7] 1.02 | [8] 0.994 | [9] 0.95 | [10] 1.01

O=C(O)c1ccc(Cl)cc1Cl
inactive: [1] 1 | [2] 0.986 | [3] 0.993 | [4] 0.957 | [5] 0.891 | [6] 0.991 | [7] 0.994 | [8] 1.01 | [9] 0.984 | [10] 0.989

CC(C)(C)Nc1nc(N)nc(Cl)n1
inactive: [1] 0.999 | [2] 1.03 | [3] 0.998 | [4] 0.979 | [5] 1 | [6] 0.974 | [7] 0.987 | [8] 0.995 | [9] 1.02 | [10] 0.97

CCOc1ccc2c(c1)C(C)=CC(C)(C)N2
inactive: [1] 1.03 | [2] 1.03 | [3] 0.986 | [4] 1.06 | [5] 1.03 | [6] 0.992 | [7] 1.02 | [8] 1.07 | [9] 0.97 | [10] 1.01

Oc1cccc2ccccc12
inactive: [1] 0.96 | [2] 0.994 | [3] 0.982 | [4] 0.957 | [5] 0.988 | [6] 0.976 | [7] 1.02 | [8] 0.975 | [9] 0.983 | [10] 0.997

COC(=O)Cc1cccc2ccccc12
inactive: [1] 0.997 | [2] 0.969 | [3] 0.968 | [4] 1.07 | [5] 0.996 | [6] 0.924 | [7] 0.974 | [8] 1.08 | [9] 0.986 | [10] 0.995

COC(=O)c1cccc(C)c1S(=O)(=O)NC(=O)Nc1nc(OCC(F)(F)F)nc(N(C)C)n1
inactive: [1] 0.967 | [2] 0.992 | [3] 0.997 | [4] 0.963 | [5] 0.956 | [6] 1.05 | [7] 0.936 | [8] 0.997 | [9] 1.02 | [10] 0.99

CCc1ccc(O)cc1
inactive: [1] 0.934 | [2] 1.02 | [3] 0.997 | [4] 0.988 | [5] 1.13 | [6] 0.963 | [7] 0.84 | [8] 0.979 | [9] 1.02 | [10] 0.968

CCc1cccc(C)c1NC(=O)C(=O)O
inactive: [1] 0.985 | [2] 1.02 | [3] 1 | [4] 0.989 | [5] 0.981 | [6] 0.916 | [7] 0.969 | [8] 0.998 | [9] 0.982 | [10] 1.03

Cc1ccc(Cl)cc1
inactive: [1] 1 | [2] 1.01 | [3] 1.05 | [4] 0.962 | [5] 1.1 | [6] 1.06 | [7] 0.997 | [8] 0.964 | [9] 0.984 | [10] 0.99

CC(C)N(C)S(=O)(=O)NC(=O)c1cc(-n2c(=O)cc(C(F)(F)F)[nH]c2=O)c(F)cc1Cl
inactive: [1] 0.971 | [2] 0.995 | [3] 1 | [4] 0.959 | [5] 1.08 | [6] 1.03 | [7] 0.893 | [8] 1.03 | [9] 0.961 | [10] 1.02

O=S(=O)(Oc1ccc(Cl)cc1Cl)c1ccccc1
inactive: [1] 1.03 | [2] 0.98 | [3] 0.986 | [4] 1.02 | [5] 0.938 | [6] 1.03 | [7] 1.14 | [8] 1.09 | [9] 0.972 | [10] 1.02

CNC(=O)/C(=N/OC)c1ccccc1COc1cc(C(=O)O)ccc1C
inactive: [1] 0.984 | [2] 1.05 | [3] 0.978 | [4] 0.963 | [5] 0.949 | [6] 1.1 | [7] 0.98 | [8] 0.987 | [9] 1.01 | [10] 0.973

CCc1cccc(C)c1NC(C)C(=O)O (racemic)
inactive: [1] 1.04 | [2] 0.986 | [3] 0.977 | [4] 1.19 | [5] 1.04 | [6] 0.97 | [7] 0.968 | [8] 0.999 | [9] 0.978 | [10] 1

COC(=O)C(C)Oc1cc(Cl)c(Cl)cc1Cl (stereo not given)
inactive: [1] 1 | [2] 0.985 | [3] 1.05 | [4] 0.975 | [5] 1.03 | [6] 1.12 | [7] 0.883 | [8] 0.927 | [9] 0.994 | [10] 0.974

CCCCCCCCOC(=O)COc1cc(Cl)c(Cl)cc1Cl
inactive: [1] 0.946 | [2] 1.02 | [3] 1.01 | [4] 0.995 | [5] 1.02 | [6] 0.977 | [7] 1.11 | [8] 1.08 | [9] 1.03 | [10] 1.01

Nc1nc2ccccc2[nH]1
inactive: [1] 0.971 | [2] 0.976 | [3] 0.986 | [4] 1.08 | [5] 0.932 | [6] 0.883 | [7] 0.969 | [8] 0.942 | [9] 0.615 | [10] 0.933

CCNc1nc(NC(C)CC)nc(OC)n1 (stereo not given)
inactive: [1] 1.02 | [2] 0.992 | [3] 0.994 | [4] 0.961 | [5] 1.05 | [6] 1.11 | [7] 1.12 | [8] 1 | [9] 0.996 | [10] 1.02

Br[C@@H]1CC[C@@H](Br)[C@@H](Br)CC[C@H](Br)[C@H](Br)CC[C@H]1Br
inactive: [1] 0.975 | [2] 0.944 | [3] 0.968 | [4] 1.08 | [5] 1.03 | [6] 0.91 | [7] 0.872 | [8] 0.992 | [9] 0.825 | [10] 1

CCOC(=O)C(C)Oc1ccc(Oc2cnc3cc(Cl)ccc3n2)cc1 (stereo not given)
inactive: [1] 1.01 | [2] 0.997 | [3] 1.04 | [4] 1.09 | [5] 1.03 | [6] 1.04 | [7] 0.95 | [8] 1.02 | [9] 0.971 | [10] 0.956

Oc1ccccc1
inactive: [1] 1.03 | [2] 1 | [3] 0.983 | [4] 0.983 | [5] 1.04 | [6] 1.08 | [7] 1.04 | [8] 0.984 | [9] 1.04 | [10] 1.01

CC(C)(C)C(O)/C(=C\c1ccc(Cl)cc1)n1cncn1 (stereo not given)
inactive: [1] 1.03 | [2] 0.988 | [3] 1.03 | [4] 0.978 | [5] 0.987 | [6] 0.943 | [7] 1.05 | [8] 0.976 | [9] 0.959 | [10] 0.948
